FMDV antiviral: blocks foot and mouth disease virus; 1.2% of 410,000 active; Potency, µM (series often up to 57.9 µM), for inactives: at the highest dose activity change, negative = inhibition, most hits filed as inhibitors; FMDV antiviral cell-based qHTS; calls by dose curve; tested in HEK293T cells; note: read-out not given here; nearly all actives have a fitted effect of over 45% in size
HCV inh: blocks hepatitis C virus. Huh7.5.1 HCVcc-Cre infection, luciferase reporter, 44 h. 3.4% of 340,000 active. Potency, µM (doses to about 41.8 µM), inactives show top-dose activity change, negative = inhibition, most hits filed as inhibitors. AID 651820
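Cells (1,000/well) were plated 4 h before compound, then infected with HCVcc-Cre virus (~0.5 moi). After 44 h further culture, infection was read as luciferase luminescence following a 15 min substrate incubation at room temperature.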
Sm TGR block: inhibitors of Schistosoma mansoni thioredoxin glutathione reductase; Q962Y6; purified TGR, DTNB reduction, TNB absorbance 405 nm; Potency, µM (series often up to 114 µM), for the others: top-dose activity change, negative = inhibition, most hits filed as inhibitors; 3% of 360,000 active; AID 485364; note: nearly all actives have a fitted effect of over 60% in size
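TGR 20 nM + NADPH 100 uM (dispensed conc.), cpd preinc 15 min RT; start with NADPH (500 uM addition) then DTNB (15 mM addition). Kinetic TNB absorbance, 405 nm filter. Four-parameter Hill fit across titration.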
RE007 growth inh: less growth of the S. pombe RE007 Vpr strain; S. pombe RE007 Vpr strain, BacTiter-Glo ATP luminescence, 24 h; Potency, µM (highest dose often 92.2 µM), for the others: at the top dose activity change, negative = less growth, most hits filed as inhibitors; 0.21% of 360,000 active; AID 651644; active = well fitted falling curve with a large enough effect; inconclusive = small, poorly fitted or top-dose-only effect; inactive = no such curve, though single readings can be large or run the other way; note: nearly all actives have a fitted effect of over 50% in size
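Fission yeast strain RE007, carrying one chromosomally integrated HIV-1 vpr copy, was seeded at OD 0.01 in PMG+AL medium with 23 nL pinned compound. After 24 h at 30 °C and 99% humidity, viability was read by BacTiter-Glo luminescence.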
Marburg entry inh: Marburg virus entry inhibition; 1.8% of 300,000 active; Potency, µM (doses to about 37.8 µM), for inactives: at the highest dose activity change, negative = inhibition, actives largely listed as inhibitors; Marburg virus pseudotyped entry inhibition, cell reporter; AID 540276; calls by dose curve; tested in HEK293 cells
LASV entry inh: blocks Lassa virus binding to or entry into cells; Lassa virus pseudotype entry inhibition, cell reporter; Potency, µM (titrated, usually from 37.9 µM), for the others: top-dose activity change, negative = inhibition, actives largely listed as inhibitors; 1.2% of 300,000 active; calls by dose curve; tested in HEK293 cells; note: nearly all actives have a fitted effect of over 50% in size
* hit, by the source's call; u = inconclusive; x = no result shown; [ ] = dose if it differs, or a comment. Most compounds without a hit are left out; they make up all but 7.2% or so of the library. Unless noted, calls come from the whole dose curve; as a rule, active = well fitted curve in the direction sought with a large enough effect; inconclusive = small, poorly fitted or top-dose-only effect, or another doubt; inactive = no such curve, though single readings can be large; an effect the other way counts as inactive or inconclusive. % is set by controls: 0 for no effect and ±100 for the full control effect; potency is the fitted concentration of half-maximal effect.

SMILES	FMDV antiviral	HCV inh	Sm TGR block	RE007 growth inh	Marburg entry inh	LASV entry inh
O=C(CSc1nc2ccccc2c(=O)n1CCCN1CCOCC1)c1c[nH]c2ccccc12	-1%	14µM*	12%	-2%	u	u
O=C1[C@H]2[C@@H]3[C@@H](O)[C@H](O)CC(=NOCc4ccccc4)[C@H]3CC[C@H]2C(=O)N1C1CCCCC1	x	x	x	x	-25%[14.2 µM]	u
Oc1cccc(C(Nc2nccs2)c2ccc3cccnc3c2O)c1 (configuration not stated)	-10%	u	18µM*	-21%	u	u
CCN(CC)c1ccc(/C=C/c2cccc[n+]2C)c(OC)c1	u	0.89µM*	-15%	-28%	2.8µM*	u
CCOC(=O)c1[nH]c2ccc(F)cc2c1NC(=O)CN1CCN(C/C=C/c2ccccc2)CC1	32µM*	10µM*	-18%	23%	u	u
Cc1oc(-c2ccccc2Cl)nc1CN1CCCC1c1ccc(F)cc1 (configuration not stated)	0%	-13%	-14%	8%	x	x
Cn1nnnc1Sc1ncnc2scc(-c3cccs3)c12	22µM*	x	3.5µM*	x	x	x
O=C(O)Cn1c(C(=O)Nc2nc(-c3ccccc3Cl)cs2)cc2ccccc21	31%	x	x	x	x	x
OC1(c2ccccc2)CCN(Cc2ccccc2)C2CCCCC21 (configuration not stated)	-28%	13%	1%	x	8.9µM*	u
CC(C)CON=C1C[C@@H](O)[C@@H](O)[C@@H]2[C@H]3C(=O)N(C4CCCCC4)C(=O)[C@@H]3CC[C@H]12	x	x	x	x	-14%[14.2 µM]	u
Cc1ccccc1NC(=O)c1nc(-c2ccncc2)no1	25%	x	-6%	x	x	0%[46.1 µM]
Cn1c(N)c(C(=O)COC(=O)C2CCCCC2)c(=O)n(C)c1=O	20%	x	3%	-13%	16%	7%[14.3 µM]
Cc1ccc(Cl)cc1NC(=S)NCCCSC1CCCCC1	u	10µM*	6%	-11%	u	u
Cc1ccc(C)c(NC(=O)C(CC(C)C)N2Cc3ccccc3C2=O)c1 (configuration not stated)	-5%	x	18%	x	x	-6%[46.1 µM]
O=C1c2ccccc2C(=O)N1/N=C/c1ccc(O)c(O)c1	8%	-3%	-10%	-5%	-12%	9%
O=c1[nH]c2cc3c(cc2cc1CN(Cc1nnnn1CC1CCCO1)C1CCCC1)OCO3 (configuration not stated)	19%	13%	25µM*	40%	-1%	-1%
COc1ccccc1CNC(=O)C(C)n1c(=O)cc(-c2ccccc2)c2c(C)nn(C)c21 (configuration not stated)	-16%	x	-2%	x	x	-11%[46.1 µM]
Cc1oc(-c2cccc(Br)c2)nc1CSc1nc2ncccc2[nH]1	-18%	x	-5%	x	x	20%[46.1 µM]
Cc1ccc2c(c1)-c1c(cnc3cc(-c4ccc(F)cc4)nn13)CO2	-7%	x	-2%	x	1%[46.1 µM]	22%[46.1 µM]
O=C(CCc1ccccc1)NC(c1cccs1)c1cc(Cl)c2cccnc2c1O (configuration not stated)	-26%	1µM*	-5%	u	u	2.8µM*
COc1cc(/C=C/c2ccc3cccc([N+](=O)[O-])c3n2)ccc1OCC#N	-23%	4.5µM*	-3%	-5%	u	u
O=S(=O)(/C=C/c1ccccc1)N1CCN(c2nc(-c3cccnc3)nc3ccccc23)CC1	-20%	u	7%	-19%	11µM*	u
CCc1nc(CN2CCN(c3ccc(C(F)(F)F)cn3)CC2)c(C)[nH]1	u	10µM*	-25%	-16%	x	x
O=C(c1ccc(Cl)c(S(=O)(=O)N2CCCCCC2)c1)N1CCN(c2ccccn2)CC1	28µM*	7.1µM*	-13%	-1%	u	u
CC1C2(C)OCC(C#N)(C(=N)O2)C1(C#N)C#N (configuration not stated)	x	x	13µM*	x	x	x
SMILES	FMDV antiviral	HCV inh	Sm TGR block	RE007 growth inh	Marburg entry inh	LASV entry inh
CCOc1ccc2nc(N3C(=O)/C(=C/c4ccccc4)NC3=S)sc2c1	27%	u	3%	-13%	u	13µM*
Cc1ccccc1CSc1cn(CC(=O)N2CCCCC2)c2ccccc12	12%	x	2%	x	x	u
Cc1cc(-c2ccnc(-n3ncc(C(=O)NCC4COCCO4)c3C)n2)c(C)s1 (configuration not stated)	38%	x	x	x	x	x
CCOc1ccc(CN2CCNC(=O)C2CC(=O)NCCC2=CCCCC2)cc1 (configuration not stated)	9%	4%	-26%[57.1 µM]	1%	-10%[46.1 µM]	u
CCN(CC)c1ccc(S(=O)(=O)N2CCCCC2)cc1NC(=O)C1CCC1	8%	12%	50µM*	19%	u	-16%
COc1cccc(-c2ccc3ncnc(N4CCOCC4)c3c2)c1	-21%	x	x	x	x	x
Cc1ccc(CCNC(=O)Cn2cccc2)cc1	1%	-21%	50µM*	5%	1%	u
COc1ccc(/C(O)=C2/C(=O)C(=O)N(CCN(C)C)C2c2ccc(OC)c(OC)c2)c(C)c1 (configuration not stated)	-14%	-1%	40µM*	3%	5%	-3%
CCN(CC)CCN=Cc1c(O)n(Cc2ccco2)c(=O)[nH]c1=O	-22%	24%	-24%	9%	u	13%
Cn1cnnc1Sc1ccc(CN2CCOc3ccc(C4=Cc5ccccc5C4)cc3C2)o1	30%	x	x	x	x	x
COc1ccc(CNS(=O)(=O)c2cnc(N)nc2)c(OC)c1	-9%	x	u	x	x	-6%[46.1 µM]
CC(=O)c1cccc(NC(=O)C2CCCN2S(=O)(=O)c2ccccc2C(F)(F)F)c1 (configuration not stated)	-12%	x	x	7%	x	x
CC(=O)c1cccc(NC(=O)CN2C(=O)CN(C)C(=O)c3ccccc32)c1	7%	x	-2%	x	x	7%[46.1 µM]
CN(C)CCNC(=O)/C(=C/c1ccc(-c2cccc(Cl)c2)o1)NC(=O)c1ccccc1	-16%	11µM*	2%	-3%	8.2µM*	u
CN(C)/N=C/c1c(O)ccc2ccccc12	4%	10µM*	-3%	u	15%	5%
Cc1cccc(OCc2nc(CC(=O)Nc3ccc(C)cc3C)cs2)c1	-8%	x	-3%	x	2%[46.1 µM]	5%[46.1 µM]
CCN(CC)c1ccc(CNc2nc3ccccc3n2CCN2CCCCC2)cc1	0%	11µM*	1%	-4%	u	u
CCCn1c(SCC(=O)NCc2ccco2)nnc1C(C)C	-10%	-10%	u	-3%	u	12%
Cc1ccc(NC(=S)N2CCN(Cc3ccc4c(c3)OCO4)CC2)c(C)c1	-26%	-13%	x	u	0%	22%
CCN(CC)c1ccc(S(=O)(=O)N(CC)CC)cc1NC(=O)C1CCCC1	-6%	u	4%	-7%	u	7.9µM*
COCCn1nnnc1C(c1cc2cc(C)cc(C)c2[nH]c1=O)N1CCN(c2ccccc2F)CC1 (configuration not stated)	x	6%	40µM*	0%	u	u
O=C(Nc1cccc(C(=O)O)c1)Nc1ccc2c(c1)OCO2	u	16%	-4%	-15%	u	0.32µM*
CCOc1ccccc1C1CC(=O)Nc2cc3c(cc21)OCCO3 (configuration not stated)	18µM*	u	-4%	-2%	8.2µM*	u

High-throughput results from PubChem BioAssay.
